Values joined by “and” are separate entries in the source; they are usually repeats but may differ in a detail not shown here. Equal values may be shown once. Inconclusive results are not listed. Active and inactive are the calls of the source. Calls come from the whole dose curve; as a rule, active = well fitted curve in the direction sought with a large enough effect; inconclusive = small, poorly fitted or top-dose-only effect, or another doubt; inactive = no such curve, though single readings can be large; an effect the other way counts as inactive or inconclusive.
Key:
CRL-7250 = normal cell line; assay: Cytotoxic Profiling of Annotated Libraries Using Quantitative High-Throughput Screening (AID 1296008); details: Five cell lines viability, CellTiter-Glo ATP luminescence, 48-72 h; max response: hits give low values; note: nearly all actives have a fitted effect of over 60% in size; note: potency is the fitted concentration of half-maximal effect; for max response: % is set by controls: 0 for no effect and ±100 for the full control effect
Procedure, shortened: (§1)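 Compounds were pin-transferred onto cells and incubated 48 or 72 hr at 37 degree Celsius, 95% humidity. CellTiter-Glo was added, plates sat 10 min at room temperature, then ATP-coupled luminescence was imaged as the viability read-out.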

HaCat [1] = assay: as above; details: Five cell lines viability, CellTiter-Glo ATP luminescence, 48-72 h; max response: hits give low values
Procedure, shortened: as §1

KB-3-1 = assay: as above; details: Five cell lines viability, CellTiter-Glo ATP luminescence, 48-72 h; max response: hits give low values
Procedure, shortened: as §1

NIH3T3 [2] = assay: as above; details: Five cell lines viability, CellTiter-Glo ATP luminescence, 48-72 h; max response: hits give low values
Procedure, shortened: as §1

HACAT [3] = assay: qHTS assay to identify novel small-molecules to repurpose for Merkel cell carcinoma treatment (AID 1296009); details: MCC and control cell lines, CellTiter-Glo viability, 72 h; at 44.8 µM (top of the series) unless noted; note: nearly all actives have a fitted effect of over 60% in size; note: potency is the fitted concentration of half-maximal effect
Procedure, shortened: (§2)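 qHTS format: cells treated with library compounds in DMSO across 8 (NPC) or 11 (MIPE) concentrations. Readout after 72 hr at 37 degree celsius was CellTiter-Glo luminescence.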

MCC-13 = assay: as above; details: MCC and control cell lines, CellTiter-Glo viability, 72 h; series mostly up to 46 µM
Procedure, shortened: as §2

MKL-1 = assay: as above; details: MCC and control cell lines, CellTiter-Glo viability, 72 h; series mostly up to 46 µM
Procedure, shortened: as §2

MKL-2 = assay: as above; details: MCC and control cell lines, CellTiter-Glo viability, 72 h; series mostly up to 46 µM
Procedure, shortened: as §2

NIH3T3 [4] = assay: as above; details: MCC and control cell lines, CellTiter-Glo viability, 72 h; at 44.8 µM (top of the series)
Procedure, shortened: as §2

WaGa = assay: as above; details: MCC and control cell lines, CellTiter-Glo viability, 72 h; series mostly up to 46 µM
Procedure, shortened: as §2

C33A = assay: Primary qHTS to identify gynecologic anti-cancer compounds using libraries of approved drugs and bioactive compounds (AID 1345084); details: Gynecologic cancer cell panel viability, ATPlite luminescence, 48 h; series mostly up to 57.5 µM; note: % is set by controls: 0 for no effect and ±100 for the full control effect; nearly all actives have a fitted effect of over 55% in size
Procedure, shortened: (§3)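 Cells, 1,000 per well, were allowed to settle for 16 h at 37 C before compound addition. Five concentrations were tested for 48 h, and viability was read by ATPlite luminescence after 15 min at room temperature.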

CAOV3 = assay: as above; details: Gynecologic cancer cell panel viability, ATPlite luminescence, 48 h; series mostly up to 57.5 µM
Procedure, shortened: as §3

CASKI = assay: as above; details: Gynecologic cancer cell panel viability, ATPlite luminescence, 48 h; series mostly up to 57.5 µM
Procedure, shortened: as §3

Es-2 = assay: as above; details: Gynecologic cancer cell panel viability, ATPlite luminescence, 48 h; series mostly up to 57.5 µM
Procedure, shortened: as §3

HeLa = assay: as above; details: Gynecologic cancer cell panel viability, ATPlite luminescence, 48 h; series mostly up to 57.5 µM
Procedure, shortened: as §3

UISO = assay: qHTS assay to identify novel small-molecules to repurpose for Merkel cell carcinoma treatment (AID 1296009); details: MCC and control cell lines, CellTiter-Glo viability, 72 h; series mostly up to 46 µM; note: nearly all actives have a fitted effect of over 60% in size; note: potency is the fitted concentration of half-maximal effect
Procedure, shortened: as §2

MCC-26 = assay: as above; details: MCC and control cell lines, CellTiter-Glo viability, 72 h; series mostly up to 46 µM
Procedure, shortened: as §2

W2 = assay: qHTS profiling for inhibitors of Plasmodium falciparum proliferation (AID 504749); note: nearly all actives have a fitted effect of over 60% in size; note: potency is the fitted concentration of half-maximal effect; details: P. falciparum in erythrocytes, SYBR Green DNA, 72 h; series mostly up to 28.7 µM
Procedure, shortened: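 Parasite proliferation within erythrocytes, 72 h exposure. Endpoint: SYBR Green I fluorescence after overnight lysis at room temperature. Controls: 0.29 uM artemisinin, DMSO.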

HEK293 = assay: Cytotoxic Profiling of Annotated Libraries Using Quantitative High-Throughput Screening (AID 1296008); details: Five cell lines viability, CellTiter-Glo ATP luminescence, 48-72 h; max response: hits give low values; note: nearly all actives have a fitted effect of over 60% in size; note: potency is the fitted concentration of half-maximal effect; for max response: % is set by controls: 0 for no effect and ±100 for the full control effect
Procedure, shortened: as §1

CC(C)=CCOc1ccc(/C=C/C(=O)c2ccc(OCC=C(C)C)cc2OCC(=O)O)cc1
inactive: max response (CRL-7250) -15.2% | outcome (HaCat [1]) | max response (KB-3-1) 1.11% | outcome (NIH3T3 [2]) | outcome (HACAT [3]) | Potency (MCC-13) | Potency (MKL-1) | Potency (MKL-2) | outcome (NIH3T3 [4]) | Potency (WaGa) | Potency (C33A) | Potency (CAOV3) | Potency (CASKI) | Potency (Es-2) | Potency (HeLa)

C#C[C@]1(O)CC[C@H]2[C@@H]3[C@H](C)CC4=C(CCC(=O)C4)[C@H]3CC[C@@]21C
active: Potency (WaGa) 18.8 µM
inactive: max response (CRL-7250) -3.96% | outcome (HaCat [1]) | max response (KB-3-1) -4.12% | max response (NIH3T3 [2]) -7.98% | outcome (HACAT [3]) | Potency (MCC-13) | Potency (MKL-1) | Potency (UISO) | Potency (C33A) | Potency (CAOV3) | Potency (CASKI) | Potency (Es-2) | Potency (HeLa)

CCN(CC)CCOC(=O)C(Cc1cccc2ccccc12)CC1CCCO1 (stereo not given)
inactive: max response (CRL-7250) -0.146% | outcome (HaCat [1]) | max response (KB-3-1) 13.9% | max response (NIH3T3 [2]) 3.27% | outcome (HACAT [3]) | Potency (MCC-13) | Potency (MCC-26) | Potency (MKL-1) | Potency (MKL-2) | Potency (UISO) | Potency (WaGa) | Potency (C33A) | Potency (CAOV3) | Potency (Es-2) | Potency (HeLa)

C[C@H]1[C@H]2CC[C@H]3[C@@H]4CC=C5C[C@@H](N(C)C)CC[C@]5(C)[C@H]4CC[C@]23CN1C
inactive: max response (CRL-7250) -17.6% | outcome (HaCat [1]) | max response (KB-3-1) 3.38% | max response (NIH3T3 [2]) 0.439% | outcome (HACAT [3]) | Potency (MCC-13) | Potency (MCC-26) | Potency (MKL-2) | Potency (UISO) | Potency (WaGa) | Potency (C33A) | Potency (CAOV3) | Potency (CASKI) | Potency (Es-2) | Potency (HeLa)

CCc1cc(Cl)c(OC)c(C(=O)NC[C@@H]2CCCN2CC)c1O
inactive: max response (CRL-7250) 3.41% | outcome (HaCat [1]) | max response (KB-3-1) -11.4% and -0.677% and -21.5% | max response (NIH3T3 [2]) 4.04% | outcome (HACAT [3]) | Potency (MCC-13) | Potency (MKL-1) | Potency (MKL-2) | Potency (UISO) | Potency (WaGa) | Potency (C33A) | Potency (CAOV3) | Potency (CASKI) | Potency (Es-2) | Potency (HeLa)

CC(C)NCC(O)c1ccc2ccccc2c1 (stereo not given)
active: Potency (W2) 1.9 µM
inactive: max response (CRL-7250) 3.16% | outcome (HaCat [1]) | max response (KB-3-1) -2.59% | outcome (NIH3T3 [2]) | outcome (HACAT [3]) | Potency (MCC-13) | Potency (MCC-26) | Potency (MKL-1) | Potency (MKL-2) | outcome (NIH3T3 [4]) | Potency (UISO) | Potency (WaGa) | Potency (C33A) | Potency (CAOV3) | Potency (CASKI) | Potency (Es-2) | Potency (HeLa)

CCCCCCCCCCC[C@@H](C[C@@H]1OC(=O)[C@H]1CCCCCC)OC(=O)[C@H](CC(C)C)NC=O
inactive: outcome (CRL-7250) | outcome (HaCat [1]) | max response (KB-3-1) -9.82% | max response (NIH3T3 [2]) 1.98% | outcome (HACAT [3]) | Potency (MCC-13) | Potency (MCC-26) | Potency (MKL-1) | Potency (MKL-2) | Potency (UISO) | Potency (WaGa) | Potency (C33A) | Potency (CAOV3) | Potency (CASKI) | Potency (Es-2) | Potency (HeLa)

CCCCC(CC)COC(=O)/C=C/c1ccc(OC)cc1 (stereo not given)
inactive: Potency (W2) | max response (CRL-7250) -9.77% | max response (HEK293) -2.18% | max response (NIH3T3 [2]) -7.17% | Potency (MCC-13) | Potency (MKL-1) | Potency (MKL-2) | Potency (UISO) | Potency (WaGa) | Potency (C33A) | Potency (CASKI) | Potency (Es-2) | Potency (HeLa)

CC[N+](C)(CC)CCOC(=O)C(O)(c1ccccc1)C1CCCCC1 (stereo not given)
inactive: max response (CRL-7250) -11.2% | outcome (HaCat [1]) | max response (KB-3-1) 5.15% | max response (NIH3T3 [2]) -5.74% | outcome (HACAT [3]) | Potency (MCC-13) | Potency (MCC-26) | Potency (MKL-1) | Potency (MKL-2) | Potency (UISO) | Potency (WaGa) | Potency (C33A) | Potency (CAOV3) | Potency (CASKI) | Potency (Es-2) | Potency (HeLa)

CC(C)n1c(/C=C/[C@@H](O)C[C@@H](O)CC(=O)O)c(-c2ccc(F)cc2)c2ccccc21
active: Potency (CRL-7250) 1.5 µM | Potency (HEK293) 16.8 µM | Potency (NIH3T3 [2]) 11.9 µM | Potency (MCC-13) 9.44 µM | Potency (MCC-26) 13.3 µM | Potency (MKL-1) 13.3 µM | Potency (UISO) 3.35 µM
inactive: Potency (CASKI) | Potency (Es-2)

CN1CCN(c2c(F)cc3c(=O)c(C(=O)O)cn4c3c2SCC4)CC1
inactive: max response (CRL-7250) -2.29% | outcome (HaCat [1]) | max response (KB-3-1) -15.8% | max response (NIH3T3 [2]) -3.6% | outcome (HACAT [3]) | Potency (MCC-13) | Potency (MCC-26) | Potency (MKL-1) | Potency (MKL-2) | Potency (UISO) | Potency (WaGa) | Potency (C33A) | Potency (CAOV3) | Potency (CASKI) | Potency (Es-2) | Potency (HeLa)

COc1ccc(-c2cc(C(F)F)nn2-c2ccc(S(N)(=O)=O)cc2)cc1F
inactive: Potency (W2) | max response (CRL-7250) 2.74% | max response (HaCat [1]) -0.189% | max response (KB-3-1) 15.2% | max response (NIH3T3 [2]) 1.89% | Potency (MCC-13) | Potency (MCC-26) | Potency (MKL-1) | Potency (MKL-2) | Potency (UISO) | Potency (WaGa) | Potency (C33A) | Potency (CAOV3) | Potency (CASKI) | Potency (Es-2) | Potency (HeLa)

C[C@@H](O)[C@H]1C(=O)N2C(C(=O)O)=C(S[C@@H]3CN[C@H](CNS(N)(=O)=O)C3)[C@H](C)[C@H]12
inactive: Potency (W2) | max response (CRL-7250) -1.21% | outcome (HaCat [1]) | max response (KB-3-1) 7.85% | max response (NIH3T3 [2]) 3.07% | outcome (HACAT [3]) | Potency (MCC-13) | Potency (MCC-26) | Potency (MKL-1) | Potency (MKL-2) | Potency (UISO) | Potency (WaGa) | Potency (C33A) | Potency (CAOV3) | Potency (CASKI) | Potency (Es-2) | Potency (HeLa)

N/C(=N\N=C\c1ccc(Cl)cc1)N/N=C/c1ccc(Cl)cc1
inactive: outcome (CRL-7250) | outcome (HaCat [1]) | max response (KB-3-1) 13.1% | max response (NIH3T3 [2]) -19% | outcome (HACAT [3]) | Potency (MCC-13) | Potency (MCC-26) | Potency (MKL-1) | Potency (UISO) | Potency (WaGa) | Potency (C33A) | Potency (CAOV3) | Potency (CASKI) | Potency (Es-2) | Potency (HeLa)
